Values without a mark were called inactive. Results filed as inconclusive are left out. Calls of active or inactive are those of the source. Unless noted, calls follow the shape of the dose curve; as a rule, active = well fitted curve in the direction sought with a large enough effect; inconclusive = small, poorly fitted or top-dose-only effect, or another doubt; inactive = no such curve, though single readings can be large; an effect the other way counts as inactive or inconclusive.
Columns and labels:
[1] = AP1 Signaling Pathway (AID 357; active = well fitted curve in either direction with a large enough effect, not every such curve was filed as active;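 also: ME-180 reporter cells stimulated with EGF at its EC50 level; % is scaled to controls: 0 for no effect and ±100 for the full control effect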); settings: ME-180 AP-1-bla reporter, EGF-induced, beta-lactamase ratio, 5 h; at 7.69 µM (top of the series) unless noted
How it was run: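 Cells are seeded overnight, exposed to compound titrations and an EC50 level of EGF for 5 hours at 37 °C, then loaded with CCF4 dye for 2.5 hours. Beta-lactamase activity under the AP-1 element is read as a blue/green ratio.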

[2] = biological target: Cytochrome P450 1A2 (Homo sapiens) (UniProt P05177); experiment: p450-cyp1a2 (AID 410; calls by dose curve; also: potency is read from the fitted curve at half-maximal effect); settings: recombinant CYP1A2, luciferin-ME demethylation, luminescence; series mostly up to 57 µM
Sequence of Cytochrome P450 1A2 (Homo sapiens) (P05177 whole entry, looked up): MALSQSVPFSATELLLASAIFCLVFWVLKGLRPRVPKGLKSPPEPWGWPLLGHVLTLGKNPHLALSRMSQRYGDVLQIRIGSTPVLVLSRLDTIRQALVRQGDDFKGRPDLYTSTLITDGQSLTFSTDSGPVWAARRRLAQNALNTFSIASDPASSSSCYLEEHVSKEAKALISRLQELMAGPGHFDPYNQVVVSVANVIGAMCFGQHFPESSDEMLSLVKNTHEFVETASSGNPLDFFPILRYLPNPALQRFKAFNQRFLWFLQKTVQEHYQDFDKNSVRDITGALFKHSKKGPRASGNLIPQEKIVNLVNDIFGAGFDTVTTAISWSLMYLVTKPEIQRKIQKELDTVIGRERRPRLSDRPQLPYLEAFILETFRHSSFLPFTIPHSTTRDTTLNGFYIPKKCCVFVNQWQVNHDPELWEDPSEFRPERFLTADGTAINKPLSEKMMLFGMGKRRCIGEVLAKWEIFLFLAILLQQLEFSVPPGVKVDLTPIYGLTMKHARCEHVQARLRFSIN
How it was run: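 O-Demethylation of luciferin 6' methyl ether by human CYP1A2 is monitored as luciferase luminescence. Substrate sits at Km (100uM); enzyme is 20nM. Values are scaled to 57 uM furafylline as maximal inhibition.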

[3] = Stat Signaling Pathway (AID 446; active = well fitted curve in either direction with a large enough effect, not every such curve was filed as active;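 also: ME-180 cervical cancer cells given 40 pM IL-6 alongside compound; SIE-controlled beta-lactamase reporter measured as 460/530 nm FRET emission ratio; % is scaled to controls: 0 for no effect and ±100 for the full control effect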); settings: ME-180 (cervical carcinoma) SIE beta-lactamase reporter, IL-6 stimulated, 5 h; at 7.69 µM (top of the series) unless noted
How it was run: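 Emission at 460 and 530 nm (excitation 405 nm) reports SIE-controlled beta-lactamase in ME-180 cells. Cells received compound with 40 pM IL-6 for 5 hrs at 37 C; data scaled between 300 pM IL-6 and 125 nM JAK-inhibitor controls.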

[4] = biological target: Glucocorticoid receptor (Homo sapiens) (UniProt P04150); experiment: GR-GFP Redistribution (AID 450;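 active = compounds whose dose series gives a full or clear partial fitted curve of increased nuclear translocation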; also: potency is read from the fitted curve at half-maximal effect); settings: U2OS GR-GFP nuclear translocation, laser cytometry, 2 h
Sequence of Glucocorticoid receptor (Homo sapiens) (P04150 whole entry, looked up, the tested form may be a part): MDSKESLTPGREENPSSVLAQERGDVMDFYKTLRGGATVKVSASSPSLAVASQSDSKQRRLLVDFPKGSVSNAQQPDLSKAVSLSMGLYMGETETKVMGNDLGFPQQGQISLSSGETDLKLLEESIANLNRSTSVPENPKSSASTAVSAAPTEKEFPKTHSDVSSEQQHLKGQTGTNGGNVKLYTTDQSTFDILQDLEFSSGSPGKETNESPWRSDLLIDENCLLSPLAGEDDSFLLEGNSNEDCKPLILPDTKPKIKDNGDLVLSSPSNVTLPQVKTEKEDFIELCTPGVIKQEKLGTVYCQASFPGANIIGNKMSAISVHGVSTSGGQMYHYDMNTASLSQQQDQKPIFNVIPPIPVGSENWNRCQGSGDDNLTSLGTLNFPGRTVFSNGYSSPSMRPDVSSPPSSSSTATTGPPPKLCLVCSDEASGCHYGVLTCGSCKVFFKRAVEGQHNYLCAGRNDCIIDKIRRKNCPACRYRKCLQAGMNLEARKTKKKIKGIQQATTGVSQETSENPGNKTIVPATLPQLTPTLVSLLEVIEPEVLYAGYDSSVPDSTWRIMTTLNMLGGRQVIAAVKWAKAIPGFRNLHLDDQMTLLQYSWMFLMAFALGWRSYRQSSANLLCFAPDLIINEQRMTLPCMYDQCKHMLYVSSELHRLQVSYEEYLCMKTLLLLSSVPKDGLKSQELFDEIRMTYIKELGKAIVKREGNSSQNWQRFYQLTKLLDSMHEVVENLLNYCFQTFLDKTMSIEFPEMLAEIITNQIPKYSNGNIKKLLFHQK

[5] = biological target: Glucocorticoid receptor (Homo sapiens) (UniProt P04150); experiment: GR-EFC Redistribution (AID 451; calls by dose curve; also: potency is read from the fitted curve at half-maximal effect); settings: CHO-K1 GR-EFC translocation, beta-gal luminescence, 2 h
How it was run: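 Translocation of GR-ED fusion to nuclear EA restores b-gal, read by luminescence after 1 h room-temperature detection. Engineered CHO-K1 biosensor cells, 1,000/well, exposed 2 h at 37 C to titrations up to 46 uM final.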

[6] = biological target: Mitogen-activated protein kinase 10 (Mus musculus) (UniProt Q61831); experiment: JNK3 AlphaScreen Assay (AID 530; active = well fitted curve in either direction with a large enough effect, not every such curve was filed as active;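 also: kinase came from lysate of stimulated human HepG2 cells; signal reports phosphorylation of biotinylated GST-cJun 1-79 at Ser73 with 10 µM ATP; % is scaled to controls: 0 for no effect and ±100 for the full control effect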); settings: JNK3 lysate, c-Jun phosphorylation; series mostly up to 57.1 µM
How it was run: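 qHTS titrations with 15 min compound pre-incubation before adding ATP (10 uM final). Read-out: AlphaScreen of Ser73-phosphorylated biotin-GST-cJun using HepG2 lysate JNK3 activated by IL-1β and TNFα.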

[7] = biological target: Cytochrome P450 3A4 (Homo sapiens) (UniProt P08684); experiment: qHTS Assay for Inhibitors and Substrates of Cytochrome P450 3A4 (AID 884); settings: recombinant CYP3A4, Luciferin-PPXE luminescence; series mostly up to 57.1 µM; also: potency is read from the fitted curve at half-maximal effect; nearly all actives have a fitted effect of over 50% in size
Sequence of Cytochrome P450 3A4 (Homo sapiens) (P08684 whole entry, looked up): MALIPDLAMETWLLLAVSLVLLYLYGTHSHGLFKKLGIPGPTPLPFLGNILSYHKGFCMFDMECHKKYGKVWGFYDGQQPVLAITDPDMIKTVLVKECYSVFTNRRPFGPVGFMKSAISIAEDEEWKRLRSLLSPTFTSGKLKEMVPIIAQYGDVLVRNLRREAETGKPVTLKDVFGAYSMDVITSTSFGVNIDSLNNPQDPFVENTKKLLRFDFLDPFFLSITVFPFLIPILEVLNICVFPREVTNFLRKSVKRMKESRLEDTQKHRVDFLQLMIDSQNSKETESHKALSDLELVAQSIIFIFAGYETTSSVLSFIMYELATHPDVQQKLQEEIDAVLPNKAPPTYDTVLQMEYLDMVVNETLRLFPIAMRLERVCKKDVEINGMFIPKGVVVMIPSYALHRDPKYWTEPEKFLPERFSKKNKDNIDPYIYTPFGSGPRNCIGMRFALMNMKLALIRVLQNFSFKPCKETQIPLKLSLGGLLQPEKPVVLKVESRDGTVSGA
How it was run: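 Luminescent readout of luciferin produced by CYP3A4 (20 nM) dealkylation of Luciferin-PPXE, 25 uM (its KM). NADPH-driven reaction ran 60 min at RT after 10 min compound preincubation; data scaled to 57 uM ketoconazole as 100% inhibition.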

[8] = biological target: Cytochrome P450 3A4 (Homo sapiens) (UniProt P08684); experiment: qHTS Assay for Activators of Cytochrome P450 3A4 (AID 885); settings: recombinant CYP3A4, Luciferin-PPXE luminescence, 60 min; series mostly up to 57.1 µM; also: nearly all actives have a fitted effect of over 65% in size
How it was run: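 Activators are scored by enhanced luminescence from CYP3A4 conversion of luciferin-PPXE (25uM, equal to KM) to luciferin, after 60 min at RT with an NADPH-regenerating system.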

[9] = biological target: Cytochrome P450 2D6 (Homo sapiens) (UniProt P10635); experiment: qHTS Assay for Inhibitors and Substrates of Cytochrome P450 2D6 (AID 891); settings: recombinant CYP2D6, luciferin-ME EGE luminescence; series mostly up to 57.1 µM; also: potency is read from the fitted curve at half-maximal effect; nearly all actives have a fitted effect of over 60% in size
Sequence of Cytochrome P450 2D6 (Homo sapiens) (P10635 whole entry, looked up): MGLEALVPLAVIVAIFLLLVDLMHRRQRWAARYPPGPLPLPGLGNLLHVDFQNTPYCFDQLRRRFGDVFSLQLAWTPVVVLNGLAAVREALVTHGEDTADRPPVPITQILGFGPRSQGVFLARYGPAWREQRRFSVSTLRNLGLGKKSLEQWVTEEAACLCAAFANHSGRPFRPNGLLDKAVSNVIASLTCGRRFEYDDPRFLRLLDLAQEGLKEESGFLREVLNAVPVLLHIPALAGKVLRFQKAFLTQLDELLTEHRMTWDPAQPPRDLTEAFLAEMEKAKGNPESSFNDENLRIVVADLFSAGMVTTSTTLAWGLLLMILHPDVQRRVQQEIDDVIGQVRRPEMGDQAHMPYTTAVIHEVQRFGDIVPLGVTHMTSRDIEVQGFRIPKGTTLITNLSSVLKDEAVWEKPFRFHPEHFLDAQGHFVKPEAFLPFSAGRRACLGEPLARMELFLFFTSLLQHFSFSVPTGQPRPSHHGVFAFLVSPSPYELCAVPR
How it was run: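 Luminescent read-out of luciferin formed by 5 nM human CYP2D6 demethylating 30 uM Luciferin-ME EGE (Km level) over 60 min at room temperature after NADPH regeneration addition. Data normalized to full inhibition by 1.43 uM quinidine.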

[10] = biological target: Cytochrome P450 2C19 (Homo sapiens) (UniProt P33261); experiment: qHTS Assay for Inhibitors and Substrates of Cytochrome P450 2C19 (AID 899); settings: recombinant CYP2C19, luciferin-H EGE luminescence; series mostly up to 57.1 µM; also: potency is read from the fitted curve at half-maximal effect; nearly all actives have a fitted effect of over 60% in size
Sequence of Cytochrome P450 2C19 (Homo sapiens) (P33261 whole entry, looked up): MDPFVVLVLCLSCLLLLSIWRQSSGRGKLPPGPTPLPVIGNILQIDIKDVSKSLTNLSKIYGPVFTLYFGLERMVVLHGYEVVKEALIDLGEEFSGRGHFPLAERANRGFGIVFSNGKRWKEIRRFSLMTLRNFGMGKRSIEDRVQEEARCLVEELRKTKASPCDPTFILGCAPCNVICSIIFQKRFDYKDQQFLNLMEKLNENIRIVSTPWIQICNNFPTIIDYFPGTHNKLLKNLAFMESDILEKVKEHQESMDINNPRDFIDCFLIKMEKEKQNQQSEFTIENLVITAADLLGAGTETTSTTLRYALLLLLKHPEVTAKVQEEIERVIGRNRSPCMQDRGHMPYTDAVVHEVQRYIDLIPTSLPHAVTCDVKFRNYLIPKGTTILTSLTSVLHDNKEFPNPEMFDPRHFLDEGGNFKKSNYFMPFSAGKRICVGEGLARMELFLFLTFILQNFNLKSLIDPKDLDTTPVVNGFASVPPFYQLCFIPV
How it was run: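 Reactions contain 5nM enzyme, 10uM Luciferin-H EGE (KM) and 50mM KPO4; compound preincubates 10 min at 37C, NADPH regeneration starts turnover for 60 min. Luminescence after detection reagent gives activity.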

[11] = biological target: Dual specificity protein kinase CLK4 (Homo sapiens) (UniProt Q9HAZ1); experiment: qHTS Assay for Inhibitors of CDC-like Kinase 4 (Kinase-Glo Assay) (AID 1770); settings: recombinant Clk4, Kinase-Glo ATP depletion luminescence; series mostly up to 66.7 µM; also: nearly all actives have a fitted effect of over 65% in size; also: potency is read from the fitted curve at half-maximal effect
Sequence of Dual specificity protein kinase CLK4 (Homo sapiens) (Q9HAZ1 whole entry, looked up): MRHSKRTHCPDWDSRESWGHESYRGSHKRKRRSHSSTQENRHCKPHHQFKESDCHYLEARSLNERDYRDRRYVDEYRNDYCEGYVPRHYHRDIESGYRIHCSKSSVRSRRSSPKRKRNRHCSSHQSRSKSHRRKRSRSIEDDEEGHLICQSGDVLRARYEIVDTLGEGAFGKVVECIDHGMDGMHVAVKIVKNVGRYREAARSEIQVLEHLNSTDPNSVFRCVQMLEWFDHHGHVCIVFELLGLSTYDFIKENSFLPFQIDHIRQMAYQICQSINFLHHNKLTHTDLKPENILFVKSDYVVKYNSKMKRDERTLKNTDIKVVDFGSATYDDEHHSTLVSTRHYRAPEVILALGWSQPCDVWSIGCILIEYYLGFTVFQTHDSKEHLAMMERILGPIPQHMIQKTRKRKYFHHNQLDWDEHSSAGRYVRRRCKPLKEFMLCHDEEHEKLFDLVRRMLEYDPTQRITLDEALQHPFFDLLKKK
How it was run: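 Substrate mix (RS peptide 100 uM, ATP 1 uM) dispensed, compound pinned in, then Clk4 added to 25 nM final. Incubated 4.5 h at RT; Kinase-Glo reagent added, luminescence read after 5 min.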

[12] = biological target: Dual specificity protein kinase CLK4 (Homo sapiens) (UniProt Q9HAZ1); experiment: qHTS Assay for Inhibitors of CDC-like Kinase 4 (ADP-Glo Assay) (AID 1771); settings: recombinant CLK4, ADP-Glo luminescence; series mostly up to 80 µM; also: nearly all actives have a fitted effect of over 70% in size; also: potency is read from the fitted curve at half-maximal effect
How it was run: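 Compounds are pin-transferred onto substrate mix (100 uM RS peptide, 1 uM ATP), then 25 nM Clk4 is added. After 1 hr at room temperature, ADP-Glo reagent runs 45 min, detection reagent 30 min, then luminescence is read.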

[13] = biological target: Ubiquitin carboxyl-terminal hydrolase 1 (Homo sapiens) (UniProt O94782); experiment: Inhibitors of USP1/UAF1: Pilot qHTS (AID 504865); settings: purified USP1/UAF1, Ub-rhodamine cleavage fluorescence; series mostly up to 54.9 µM;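 also: rhodamine fluorescence freed from ubiquitin-rhodamine substrate followed over time; top concentration of the series differs between compounds; % is scaled to controls: 0 for no effect and ±100 for the full control effect; nearly all actives have a fitted effect of over 35% in size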
Sequence of Ubiquitin carboxyl-terminal hydrolase 1 (Homo sapiens) (O94782 whole entry, looked up): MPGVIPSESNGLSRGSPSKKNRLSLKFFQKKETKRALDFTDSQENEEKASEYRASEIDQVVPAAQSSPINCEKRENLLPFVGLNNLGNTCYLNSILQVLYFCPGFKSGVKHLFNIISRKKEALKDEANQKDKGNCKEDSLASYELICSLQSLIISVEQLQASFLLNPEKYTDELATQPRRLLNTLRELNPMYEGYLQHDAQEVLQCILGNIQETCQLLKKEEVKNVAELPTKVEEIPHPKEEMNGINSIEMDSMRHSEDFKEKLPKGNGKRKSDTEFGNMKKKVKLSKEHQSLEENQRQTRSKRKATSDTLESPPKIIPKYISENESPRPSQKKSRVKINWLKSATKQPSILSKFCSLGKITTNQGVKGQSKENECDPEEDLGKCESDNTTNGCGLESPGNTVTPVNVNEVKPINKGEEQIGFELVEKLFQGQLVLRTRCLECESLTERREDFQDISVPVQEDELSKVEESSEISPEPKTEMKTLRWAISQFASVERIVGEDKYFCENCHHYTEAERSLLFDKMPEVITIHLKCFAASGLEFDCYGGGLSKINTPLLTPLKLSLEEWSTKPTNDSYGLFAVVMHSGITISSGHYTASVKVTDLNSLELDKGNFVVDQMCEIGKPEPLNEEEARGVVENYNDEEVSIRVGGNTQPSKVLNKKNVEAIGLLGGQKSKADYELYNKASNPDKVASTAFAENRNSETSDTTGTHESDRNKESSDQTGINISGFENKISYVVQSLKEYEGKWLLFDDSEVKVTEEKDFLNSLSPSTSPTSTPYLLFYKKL
How it was run: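 In 50mM HEPES pH 7.8 containing 0.5mM EDTA, 1mM TCEP, 0.1 mg/ml BSA and 0.01% Tween-20, 1nM USP1/UAF1 is exposed to compound for 15 min, then Ub-Rho (150nM final) is added and fluorescence is read over time.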

[14] = Primary qHTS for small molecule stabilizers of the endoplasmic reticulum resident proteome: Secreted ER Calcium Modulated Protein (SERCaMP) assay (AID 1508630); settings: SH-SY5Y GLuc-SERCaMP (Gaussia luciferase released on ER calcium loss) secretion, thapsigargin, luminescence; series mostly up to 38.4 µM; also: % is scaled to controls: 0 for no effect and ±100 for the full control effect
How it was run: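 The SH-SY5Y reporter protocol was run at 3 concentrations up to 38.3 uM (primary) or 11 concentrations (follow-up): 16 h compound, 100 nM thapsigargin for 4 h, then extracellular luciferase luminescence.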

[15] = biological target: Lysosomal acid glucosylceramidase (Homo sapiens) (UniProt P04062); experiment: Glucocerebrosidase-p2 (AID 348; in the data active = potency below about 10 µM; also: potency is read from the fitted curve at half-maximal effect); settings: purified GBA, blue fluorogenic substrate, 40 min
Sequence of Lysosomal acid glucosylceramidase (Homo sapiens) (P04062 whole entry, looked up): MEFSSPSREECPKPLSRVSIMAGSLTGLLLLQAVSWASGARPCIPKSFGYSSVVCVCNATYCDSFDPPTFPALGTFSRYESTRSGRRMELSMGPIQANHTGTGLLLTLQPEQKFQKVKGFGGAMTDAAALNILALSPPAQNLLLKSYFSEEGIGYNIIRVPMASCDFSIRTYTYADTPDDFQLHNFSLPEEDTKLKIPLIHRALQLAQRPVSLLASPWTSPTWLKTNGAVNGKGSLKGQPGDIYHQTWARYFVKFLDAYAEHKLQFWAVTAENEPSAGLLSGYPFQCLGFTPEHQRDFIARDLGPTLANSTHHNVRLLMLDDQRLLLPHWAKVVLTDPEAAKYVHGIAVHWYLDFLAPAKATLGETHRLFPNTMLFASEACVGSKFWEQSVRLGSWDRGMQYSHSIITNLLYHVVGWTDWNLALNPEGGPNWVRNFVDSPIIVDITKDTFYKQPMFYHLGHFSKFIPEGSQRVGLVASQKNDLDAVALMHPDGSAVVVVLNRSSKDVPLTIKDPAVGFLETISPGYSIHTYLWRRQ
How it was run: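 Normal human glucocerebrosidase (0.2 nM) with blue fluorogenic substrate (80 uM final) in citrate/phosphate pH 5.9 with 10mM sodium taurocholate, 0.01% tween-20; 40 min RT, NaOH/glycine stop; fluorescence Ex 365/Em 440; AC50 from a titration from 0.6 nM upwards.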

[16] = NFAT Signaling Pathway (AID 444; active = well fitted curve in either direction with a large enough effect, not every such curve was filed as active); settings: Jurkat NFAT-bla M1, carbachol, beta-lactamase ratio, 5 h; at 7.69 µM (top of the series) unless noted
How it was run: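 Read-out: CCF4 FRET ratio (460 nm/530 nm) after 1 h RT dye loading, used for %activity and AC50 from titration series. Cells: Jurkat NFAT-β-lactamase/M1 line, treated with compound plus 1 uM carbachol for 5 h, 37 °C.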

[17] = biological target: 3',5'-cyclic-AMP phosphodiesterase 4B (Homo sapiens) (UniProt Q07343); experiment: qHTS Assay for Inhibitors of PDE-IV (AID 607; active = well fitted activation curve with a large enough effect in the main read-out, with a control signal flat, not every such curve was filed as active; also: % of control where 0% means no effect); settings: HEK293 ACTOne CNG channel cells, membrane potential fluorescence; series mostly up to 22.9 µM
How it was run: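 The readout is membrane depolarisation from a cAMP-sensing CNG channel, detected with a potential dye at ex 535/em 590. Cells were HEK293-derived (endogenous PDE-IV) at 1000 cells/well, titrated up to 22.9 uM final.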

[18] = biological target: Dual specificity protein kinase CLK4 (Homo sapiens) (UniProt Q9HAZ1); experiment: qHTS Assay for Inhibitors of CDC-like Kinase 4 (ADP-FP Assay) (AID 1795); settings: Transcreener ADP fluorescence polarization; series mostly up to 50 µM;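 also: recombinant human CLK4 phosphorylating RS repeat peptide at 1 µM ATP; % is scaled to controls: 0 for no effect and ±100 for the full control effect; nearly all actives have a fitted effect of over 60% in size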
How it was run: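 Clk4 6.25 nM; RS peptide 100 uM; ATP 1 uM; 25 mM Tris pH 7.5, 10 mM MgCl2; 1 h reaction. ADP detected via antibody/orange tracer FP displacement; TG003 positive control.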

Compound | activity change, negative = inhibition [1] | Potency [2] | activity, negative = inhibition [3] | Potency [4] | Potency [5] | Potency [6] | Potency [7] | Potency [8] | Potency [9] | Potency [10] | Potency [11] | Potency [12] | Potency [13] | outcome [14] | Potency [15] | activity change, negative = inhibition [16] | Potency [17] | Potency [18]
COc1ccc2[nH]cc(CCNc3nc(-c4cccnc4)nc4ccccc34)c2c1 | -14.3% | 501 nM (active) | -15.6% | > 46 µM | > 46 µM | inactive | 1.58 µM (active) | inactive | 6.31 µM (active) | 501 nM (active) | 11.2 µM (active) | 7.94 µM (active) | inactive | inactive |  |  |  | 
COc1ccc(-c2nc3cncnc3n(-c3ccccc3)c2=O)cc1 | -9.87% |  |  | > 9.22 µM | > 46 µM | inactive |  |  |  |  | inactive | inactive | inactive | inactive | > 11.4 µM | -10.5% |  | 
N#Cc1cccc(-c2nccc(NCc3cccnc3)n2)c1 |  | 251 nM (active) | 0.752% | > 46 µM | > 46 µM | inactive | 0.794 µM (active) | inactive |  |  | 14.1 µM (active) | 14.1 µM (active) |  | inactive | > 11.4 µM | 16.5% |  | 
Cc1cnc(CNc2ccnc(-c3ccoc3)n2)cn1 | 16.3% | 12600 nM (active) | 7.07% | > 46 µM | > 46 µM | inactive |  | inactive |  |  | inactive |  | inactive | inactive | > 11.4 µM | -4.07% | inactive | inactive
c1nc(N2CCOCC2)c2cc(-c3ccoc3)ccc2n1 |  |  | -19.4% | > 46 µM | > 46 µM | inactive |  |  |  |  | 0.224 µM (active) | 0.631 µM (active) | inactive | inactive | > 11.4 µM | 17.9% |  | 
COc1ccccc1CNc1nc(-c2ccccc2OC)nc2ccccc12 | 6.17% |  | -10.4% | > 46 µM | > 46 µM | inactive |  |  |  |  | inactive | inactive |  | inactive | > 11.4 µM | -24.7% |  | 
